Each structure is given as a SMILES string. The whole screen tested about 330,000 compounds, of which about 7,300 (2.2%) were called active. Shown is part of a subset that was picked to be rich in actives. Unmarked numbers belong to inactive results.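 How the source made its calls: active means inhibition of at least 40%; inactive means the rest.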

Broadly, the inhibition is the relative decrease from the control value, in per cent.

This test is described as follows: growth inhibitors of tim10-1 mutant yeast, primary screen, luminescence, uHTS (AID 463190).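 Further: mutant grown at 25 °C; 0% = DMSO wells with yeast and 100% = wells holding no yeast.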 Conditions: S. cerevisiae tim10-1 ts strain growth, BacTiter-Glo, 24 h; at 20 µM; active compounds read high.
Turning to `CC(C)(C)NC(=O)NC(=O)COC(=O)C1c2ccccc2Oc2ccccc21`, the inhibition is 23.3%.

In the case of `CCCc1cc(=O)[nH]c(SCC(=O)Nc2sc3c(c2C#N)CCCC3)n1`, the inhibition was 6.17%.

With `Cc1nc2ccccn2c1C(=O)NN=C1CCN(C)CC1`, the inhibition is 1.25%.

For `Brc1ccc(-c2nnc(-c3ccccc3)o2)o1`, the inhibition was -6.79%.

As for `CCOC(=O)C1(CCOc2ccccc2)CCN(Cc2cc(OC)cc(OC)c2)CC1`, the inhibition is 30.7%.

Consider `COc1ccccc1OCCC(=O)OCC(=O)NC(=O)NC(C)(C)C`, for which the inhibition is 17.9%.

For `CC1CCN(C(=O)c2ccc(CSc3ccc(Cl)cc3)cc2)CC1`, the inhibition is 24.5%.

For the molecule `CC(=O)Nc1nc2ccccc2n1Cc1ccc(C)cc1`, the inhibition was 19%.

Turning to `Cc1cccc(OC(C)C(=O)N2CCc3ccccc3C2)c1` (stereo not given), the inhibition is -6.4%.

Take `O=C(NCCCN1CCOCC1)c1ccc(N2CCCC2)c([N+](=O)[O-])c1`: the inhibition is -9.34%.

For the molecule `Cc1nn(CC(=O)NCCc2ccccc2)c(=O)c2cc3occc3n12`, the inhibition was -16.4%.

`Cc1nc2ccc(C(=O)N/N=C/c3ccc(O)cc3)cc2[nH]1`: the inhibition is 0.009%.

As for `Cc1nn2c(c1-c1ccccc1)N=C(c1ccco1)CC2c1ccccc1` (stereo not given), the inhibition was 45.5% (active).

For `COc1ccc(NS(=O)(=O)c2ccc(Oc3c(C#N)cccc3C#N)cc2)cc1`, the inhibition is -28.8%.

For `COc1ccc(CCNc2nc(C)cc(C)n2)cc1OC`, the inhibition was -4.02%.

With `O=C(Nc1ccccc1F)c1ccc(S(=O)(=O)N2CCCCCC2)cc1`, the inhibition is 18.9%.

`C/C(=N/NC(=O)c1cc(Cl)ccc1O)C12CC3CC(CC(C3)C1)C2`: the inhibition was 50.7% (active).

As for `Cc1nn(Cc2ccc(Cl)c(Cl)c2)c(C)c1NC(=O)c1cc(C2CC2)on1`, the inhibition is 57% (active).

In the case of `Cc1ccc(C(C)C)cc1OCC(=O)Nc1ccccc1N1CCCC1`, the inhibition was -15.9%.

Consider `OCCCNC(c1ccccc1)c1ccc(O)cc1` (stereo not given), for which the inhibition was -5.16%.

Turning to `Cc1cccc(Cn2cnc3c(N)c(C)c(C)cc32)c1`, the inhibition was 16.8%.

Regarding `CCC1(CC)Cc2ccccc2-c2nc3ccccc3c(=O)n21`, the inhibition is 16.4%.

As to `CCOC(=O)C1(S(=O)(=O)c2ccc(Cl)cc2)CCN(Cc2ccccc2)CC1`, the inhibition was 39.5%.

As to `CC(C)(C)NC(=O)/C(=C/c1cccnc1)NC(=O)c1ccco1`, the inhibition was -15.4%.

As to `O=C(/C=C/c1cccs1)NCc1cccnc1`, the inhibition is 8.39%.

As to `COc1cc(CN2CCC(n3nccc3NC(=O)CCCc3ccccc3)CC2)ccc1O`, the inhibition is 25.4%.

For the molecule `O=[N+]([O-])c1cc(C(F)(F)F)ccc1NN=C1CCCC1`, the inhibition is -6.28%.

As to `CC12COC3(C(=O)Nc4ccc(Cl)cn4)CC1CCC32C` (stereo not given), the inhibition was 33.3%.

As to `Cc1ccccc1OCC(=O)NCC(=O)OCC(=O)c1ccc2ccccc2c1`, the inhibition was 18.3%.

Take `COc1ccc(OC)c(C2C3=C(N=c4s/c(=C\c5cccc(O)c5)c(=O)n42)c2ccccc2CC3)c1` (stereo not given): the inhibition is 22%.

On to `Cc1ccc(C(=O)NC(=S)Nc2ccccc2C)cc1`, for which the inhibition is 40.5% (active).

Take `COc1ccc(/C(N)=N/OC(=O)CCCc2ccccc2)cc1`: the inhibition was 45.1% (active).

`O=C(CSc1ccc(-c2ccco2)nn1)Nc1cccc(F)c1`: the inhibition is 3.73%.

`C=C(C)c1cccc(C(C)(C)NC(=O)NCCN(CC)CC)c1`: the inhibition was 15.8%.

For `COc1ccccc1OCCNCC(O)COc1cccc2[nH]c3ccccc3c12` (stereo not given), the inhibition was 22.3%.

`NC(=O)N/N=C\c1cccs1`: the inhibition was -3.46%.

In the case of `COc1cc(C(=O)N(C)Cc2cccc(OC)c2OC)ccc1OCC(=O)Nc1cccc(C(F)(F)F)c1`, the inhibition is 20.8%.

Take `Fc1ccccc1OCCSc1nc2ccccc2o1`: the inhibition was 27.5%.

With `CSc1nnc2ccc(-c3ccc(C)cc3)nn12`, the inhibition is 45.7% (active).

Consider `Oc1ccccc1CN1CCN(C(c2ccccc2)c2ccccc2)CC1`, for which the inhibition was 24.4%.

`CCC1CCCCN1C(=O)CSc1nc2c(c(=O)n(C)c(=O)n2C)n1C` (stereo not given): the inhibition was 0.551%.

`COc1ccccc1/C=C/C1=NC(=C\N(C)C)/C(=O)O1`: the inhibition was 21%.

For `CCOc1ccc(C2=CC(c3ccccc3)n3ncnc3N2)cc1` (stereo not given), the inhibition was 25.5%.

Take `CCOC(=O)c1ccc(NC(=O)c2nc[nH]c2C(=O)NCc2ccccc2)cc1`: the inhibition was 41.1% (active).

Turning to `ONC(=Nc1ccccc1)c1ccccc1Cl`, the inhibition is 18.6%.

For `O=C(ON=C1CCN(S(=O)(=O)c2ccccc2)CC1)c1ccc(Cl)cc1`, the inhibition was 65.8% (active).

As for `CC(=O)c1cccc(NC(=O)C2COc3ccccc3O2)c1` (stereo not given), the inhibition is 6.4%.

On to `Cc1cc(/C=C2/SC(=O)N(CC(=O)N3CCCC3)C2=O)ccc1N1CCOCC1`, for which the inhibition is 3.32%.

In the case of `Cc1ccc(C(=O)NCC(=O)OCC(=O)Nc2cccc(S(=O)(=O)N3CCCC3)c2)cc1C`, the inhibition is -7%.

In the case of `Cc1cc(C)nc(SCC(=O)c2ccc(Cl)cc2)n1`, the inhibition was 7.83%.

As for `Cc1cc(C)c(S(=O)(=O)c2ccccc2)c(OC(=O)c2c(F)cccc2Cl)n1`, the inhibition is 42.6% (active).

On to `OCCC1CN(Cc2ccccc2-c2ccco2)CCN1Cc1ccsc1` (stereo not given), for which the inhibition was 17.5%.

Turning to `CC1CCC2(CC1)NC(=O)N(CC(=O)c1ccc3c(c1)OCO3)C2=O` (stereo not given), the inhibition was -17.1%.

Take `CCSC1=C(C#N)C(=O)n2c1cc1c2CCCC1`: the inhibition was 58.8% (active).

On to `O=C(Nc1ccc(Cl)cc1)Nc1nnc(/C=C/c2ccccc2)s1`, for which the inhibition is 5.19%.

On to `O=C(/C(=C/c1cccc(Cl)c1)c1nc2ccccc2[nH]1)c1ccccc1`, for which the inhibition was 43.5% (active).

For `COc1ccc(CCNC(=O)COC(=O)c2ccc[nH]c2=O)cc1`, the inhibition is 7.85%.

For `CCOc1ccccc1/C=c1\sc2nc(-c3ccco3)nn2c1=O`, the inhibition was 54.3% (active).

`O=C(Cc1ccccc1)Nc1c(C(=O)N2CCCCCC2)cnn1-c1ccccc1`: the inhibition is 29.5%.

In the case of `Cc1cnc(C(=O)Oc2cccc(Cl)c2Cl)cn1`, the inhibition is -10.1%.

The values above are taken from PubChem BioAssay AID463190 (Sanford-Burnham Center for Chemical Genomics, 2010).
